Assay outcomes from PubChem BioAssay.
Myeloid diff MLP – myeloid differentiation induction. ER-HoxA9 myeloid progenitors, lysozyme-GFP differentiation, flow cytometry. calls only at 10 µM. 1% of 360,000 active;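 active = normalized GFP-positive differentiation at or above the plate's own cutoff, the solvent-only control mean plus 3 SD; inconclusive = no clear call, values can overlap the other calls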;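 also: cells exposed to compound for four days before flow analysis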
FAS TE block – inhibitors of human fatty acid synthase thioesterase domain. 0.67% of 360,000 active. recombinant FAS-TE, OMFH fluorogenic substrate, fluorescence endpoint. P49327. inhibition, % at 15 µM;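 active = compounds whose normalised, plate-corrected inhibition of enzyme fluorescence in the single-dose primary screen is 50% or more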;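 also: 0% = DMSO with enzyme and 100% = substrate without enzyme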
rCAG RNA binder – molecules binding r(CAG) RNA repeats; r(CAG) RNA repeat, TO-PRO-1 dye displacement fluorescence; inhibition, % at 3 µM; 1.3% of 370,000 active;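 active = inhibition above the plate cutoff, the mean of all test compounds on that plate plus 3 SD, cut at about 35% in these data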;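 also: 0% = DMSO alone and 100% = 100 µM mitoxantrone as full dye displacement; higher means more dye released from RNA so lower well fluorescence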
NR3A LBD binder – modulates the human NR3A ligand-binding domain. AID 1259313. 2.5% of 340,000 active. NR3A LBD differential scanning fluorimetry, Tm shift; 0% = protein alone, 100% = glycine-bound protein. Tm shift relative to glycine control, % at 25 µM;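 active = melting temperature shift of at least 10% of the positive control shift, at one fixed dose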
MPTP block – inhibitors of mitochondrial permeability transition pore; isolated mouse mitochondria, Ca2+ swelling absorbance, 30 min; inhibition, % at 10 µM; 1.4% of 360,000 active; AID 602449;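 active = inhibition of 50% or more, scaled per plate between neutral and stimulator controls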;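 also: 0% = DMSO wells given calcium and 100% = 1 mM EGTA wells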
Active calls of the source: *; i = inactive; ? = inconclusive; . = no result given; + = active, no number. Sampled rows, rich in hits. Any-hit rate of the full collection: about 5.7%.

SMILES | Myeloid diff MLP | FAS TE block | rCAG RNA binder | NR3A LBD binder | MPTP block
CCOC(=O)c1ccc(NC(=O)Nc2ccn(C)n2)cc1 | + | -8 | . | 0 | 1
O=C(Nc1ccc(NC(=O)c2cccs2)cc1)c1cccs1 | i | -2 | 2 | 22* | 0
COc1cc(NC(=O)c2ccc(Br)cc2)ccc1NC(=O)c1cc2ccccc2o1 | i | -6 | -1 | 0 | -1
O=C(CN1CCSC1=O)Nc1ccc(N2CCOCC2)cc1 | i | -6 | 2 | -1 | 0
O=C(O)c1cccc(CSc2nnc(COc3ccccc3)o2)c1 | i | -8 | 0 | 11* | -1
Cn1c(=O)c2[nH]c(SCCN3CCCCC3)nc2n(C)c1=S | i | -7 | 3 | 15* | -1
CCOC(=O)C1=C(C)NC2=C(C(=O)CC(c3cccs3)C2)C1c1cccs1 (stereo not given) | + | 11 | 2 | -10 | -1
CCOC(=O)C1(Cc2cccc(OC)c2)CCCN(C(=O)CSC)C1 (stereo not given) | i | -1 | -8 | 1 | 1
CC(=O)c1ccc(C(=O)Nc2sc3c(c2C(N)=O)CCN(Cc2ccccc2)C3)cc1 | + | -63 | 9 | . | 1
COc1ccc(-c2cc(=O)oc3c(O)c(O)ccc23)cc1 | i | 7 | 11 | 29* | 4
CCN(CC)Cc1c(C(=O)N/N=C/c2cccc(OCc3cccc(Cl)c3)c2)nnn1-c1nonc1N | i | 18 | 5 | 12* | 4
CCOc1cc(NC(=S)NCC2CCCO2)c(OCC)cc1NC(=O)c1ccccc1C (stereo not given) | + | 2 | -8 | 0 | 1
Cc1ccc(N=C2SC(C(=O)NCCc3ccccc3)CC(=O)N2C)cc1C (stereo not given) | i | 7 | -8 | 2 | -2
N#Cc1ccc(-c2ccc(Cl)cc2)nc1SCC(=O)c1cccc(Cl)c1 | + | 13 | 3 | 1 | 0
CCN(CC)c1ccc(/C=C(\C#N)C(N)=S)cc1 | + | -13 | -21 | -3 | 8
Cc1ccc2[nH]c(C(=O)O)c(-c3ccccc3)c2c1 | i | -11 | 14 | 5 | -1
Cc1ccc(CSc2nnc(-c3ccc4c(c3)OCO4)o2)cc1 | i | 16 | 2 | -3 | -3
Cc1nc(SCC(=O)N2c3ccccc3NC(=O)CC2C)c2c(C)c(C)sc2n1 (stereo not given) | i | -22 | -11 | 0 | -1
Cc1ccc(Oc2c(F)c(F)nc(N3CCCC3)c2F)cc1 | i | 6 | 1 | 13* | 6
CCc1ccc(NS(=O)(=O)c2ccc3[nH]cc(C(=O)N4CCc5ccccc54)c(=O)c3c2)cc1 | i | 13 | 26 | 12* | 0
Cc1cccc(NC(=O)C2C3CCC4C(CCC32)C4(Cl)Cl)c1 (stereo not given) | i | -4 | -2 | 13* | 41
O=C(Nc1ccc(Cl)cc1)NN1CC(=O)N(c2cccc(C(F)(F)F)c2)CC1=O | i | -4 | 4 | 30* | 2
Cc1ccc(C)c(NC(=O)c2cccc3c2-c2ccccc2C3=O)c1 | . | . | 6 | . | .
CNc1cc([N+](=O)[O-])ccc1N/C=C/C(=O)c1ccc2c(c1)OCO2 | i | -4 | 8 | 13* | 3
O=C(Nc1ccc(F)cc1)OCc1cn(Cc2ccc(Cl)cc2)nn1 | . | . | 2 | . | .
SMILES | Myeloid diff MLP | FAS TE block | rCAG RNA binder | NR3A LBD binder | MPTP block
COc1ccc(CCNc2nc(-c3ccc(F)cc3)c(CC(=O)O)s2)cc1OC | + | -4 | 10 | -1 | 0
CCOC(=O)Nc1cc(=O)c([N+](=O)[O-])c(N)[nH]1 | . | . | 1 | . | .
COC(=O)c1ccc(CN2C(=O)[C@]3(OCCC=C[C@H]3C)c3cc(OC)ccc32)cc1 | . | . | -1 | . | .
CCN1CCN(CCNC(=O)CCCn2nc(C)c3c(C)n(-c4ccc(C)cc4)nc3c2=O)CC1 | i | -3 | -8 | -3 | 0
O=S1(=O)N[C@H](c2ccccc2)COc2cc(Br)ccc21 | . | . | 2 | . | .
O=C(Nc1ccc2ncccc2c1)Nc1ccc2ncccc2c1 | i | 1 | 17 | 33* | 1
COC(=O)C1=C(C)N(Cc2ccccc2C(F)(F)F)C(=NCc2ccc(OC)cc2)NC1c1ccccc1C(F)(F)F (stereo not given) | . | . | 4 | . | .
O=C(NCCCN1CCOCC1)c1cc2ccccc2cc1O | i | -3 | 3 | 3 | 2
O=C(NCCCN1CCOCC1)c1ccc2ccccc2c1 | i | -6 | -3 | 1 | -1
COC(=O)C1=C(C(=O)OC)[C@@H]2N(Cc3ccccc3)c3ccccc3[C@@]23C[C@@H](C(=O)OC)N(C(=O)c2ccc(Br)cc2)C3=N1 | i | 84* | . | -3 | -1
CCN(CCNc1ccc(Cl)cc1[N+](=O)[O-])C(=O)c1cc([N+](=O)[O-])c(N(C)C)cc1OC | i | 26 | 0 | 16* | -2
Cc1ccc(/C(N)=N/OC(=O)c2ccc(C)cc2Cl)cc1 | i | 5 | 2 | 197* | 0
COc1ccccc1NC(=O)C(=O)N/N=C/c1ccc([N+](=O)[O-])s1 | + | -6 | 5 | 4 | 3
CN1C/C(=C/c2cccnc2)C(=O)/C(=C/c2cccnc2)C1 | ? | -12 | -1 | 20* | -4
N#CCS(=O)(=O)c1cccc[n+]1[O-] | . | . | 2 | . | .
O=C(NC(=S)NNC(=O)c1ccc(Cl)cc1Cl)c1cccnc1 | i | -14 | -1 | -2 | -2
Cc1ccc(NCC(=O)N/N=C/c2c[nH]c3ccccc23)cc1 | i | 2 | 13 | 24* | 2
CCCC[C@H]1C2CC(OC(=O)Nc3ccc(F)cc3)C(C2)[C@H]2CCCCN21 (stereo not given in full) | . | . | 6 | . | .
O=C(NNC(=O)c1ccc(-c2ccc([N+](=O)[O-])cc2)o1)c1ccncc1 | i | 8 | 6 | -2 | 1
Cc1nc2ccc(NC(=O)c3ccc(S(=O)(=O)N(C)C)cc3)cc2s1 | i | -1 | 2 | 10* | 0
CCCCNc1nc2c(S(=O)(=O)c3ccccc3)nnn2c2ccccc12 | i | -2 | 2 | 15* | 3
COCCn1nnnc1C(CC(C)C)N1CCN(c2nc3ccccc3s2)CC1 (stereo not given) | i | -1 | 0 | -2 | -1
O=C(/C=C\Nc1ccccc1Br)c1ccc2c(c1)OCO2 | i | 19 | 8 | 36* | 2
CCCCN1C[C@@H](COCc2ccccc2)Oc2cccc(F)c2S1(=O)=O | . | . | 0 | . | .
COc1ccc(C(=O)N=c2sc3c(C)ccc(OC)c3n2C)cc1 | + | 23 | 4 | -7 | 1
CCOC(=O)c1cc2c(ccn2C)n1CC(=O)N(Cc1ccccc1)c1ccccc1 | + | 24 | 10 | 10 | 2
O=C(CCN1C(=O)/C(=C/c2ccc(Cl)cc2)SC1=S)Nc1cccc(C(=O)O)c1 | i | 14 | 6 | -9 | 0
